Most compounds without a hit are left out; they make up all but 19% or so of the library.
HT1080 IDH1KD tx: qHTS for induction of synthetic lethality in tumor cells producing 2HG: qHTS for the HT-1080-IDH1KD cell line; Potency, µM (highest dose often 46.1 µM), without a hit: top-dose activity, negative = toxicity, hits mostly cytotoxic; actives 2% (n = 360,000); HT-1080 IDH1 knockdown viability, ATP luminescence, 48 h;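 also: potency is read from the fitted curve at half-maximal effect; 0% = DMSO wells and -100% = cell-free medium wells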
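Knockdown cells (IDH1KD HT-1080) received compounds 2 h after plating at 750 cells/well and were kept 48 h at 37 °C in 5% FBS RPMI. A CellTiter-Glo luminescence read gave % activity for curve fitting.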
HT1080-NT tox: qHTS for induction of synthetic lethality in tumor cells producing 2HG: qHTS for the HT-1080-NT fibrosarcoma cell line; HT-1080-NT fibrosarcoma viability, CellTiter-Glo ATP luminescence, 48 h; Potency, µM (titrated, usually from 46.1 µM), without a hit: at the top dose activity, negative = less viability, most hits filed as cytotoxic; actives 1.6% (n = 360,000);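 also: NT is the 2HG producing partner of a matched IDH1 knockdown line; potency is read from the fitted curve at half-maximal effect; 0% = DMSO-treated cells and -100% = media-only wells without cells; nearly all actives have a fitted effect of over 55% in size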
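HT-1080-NT fibrosarcoma cells (2HG-overproducing), 750 cells/well in RPMI with 5% FBS, dosed after 2 h and incubated 48 h at 37C. CellTiter-Glo luminescence normalized to DMSO and no-cell wells; concentration-response curves fitted and classed.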
IL-1B inflam inh: qHTS for Inhibitors of Inflammasome Signaling: IL-1-beta AlphaLISA Primary Screen; activity change, % at 57.5 µM; THP-1 LPS/ATP IL-1B secretion, AlphaLISA, 16 h; active compounds read low; actives 4.7% (n = 360,000); in the data active = activity change below about -50%; inconclusive = mostly about -30% to -49%
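Secreted IL-1B measured by AlphaLISA bead assay after 16 h compound exposure of THP-1 cells; compounds (final up to 57.5 uM) added 1 h before LPS (250 ng/mL) and ATP (1.25 mM) stimulation; lower signal means less secretion.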
TDP1 cell noCPT: qHTS for Inhibitors of human tyrosyl-DNA phosphodiesterase 1 (TDP1): qHTS in cells in absence of CPT | DT40 Tdp1-/- hTDP1 cells, no CPT, ATP luminescence, 48 h | Potency, µM (titrated, usually from 46.2 µM), for the others: at the top dose activity change, negative = growth inhibition, usual class: inhibitors | actives 15% (n = 420,000); also: potency is read from the fitted curve at half-maximal effect; nearly all actives have a fitted effect of over 55% in size
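Camptothecin absent (DMSO only). Human TDP1-complemented DT40 knockout cells, 400 cells/well, 37 °C for minimum 48 hr; ATP measured via CellTiter-Glo, 30 min dark incubation, luminescence.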
DT40 TDP1 CPT: qHTS for Inhibitors of human tyrosyl-DNA phosphodiesterase 1 (TDP1): qHTS in cells in presence of CPT; chicken DT40 Tdp1-/-;hTDP1 cells + 20 nM CPT, ATP luminescence, 48 h; Potency, µM (series often up to 46.2 µM), inactives show at the highest dose activity change, negative = growth inhibition, usual class: inhibitors; actives 12% (n = 420,000); AID 686979, 2013; also: potency is read from the fitted curve at half-maximal effect; nearly all actives have a fitted effect of over 55% in size
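Cell growth measured by CellTiter-Glo luminescence after a minimum 48 h, 37 C compound exposure with 20 nM CPT in Tdp1-knockout DT40 cells stably expressing hTDP1, seeded 400/well; qHTS titration format.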
Active calls of the source: *; ? = inconclusive; / = not tested or not shown; [ ] = another dose, or the depositor's remark. Unless noted, calls follow the shape of the dose curve; as a rule, active = well fitted curve in the direction sought with a large enough effect; inconclusive = small, poorly fitted or top-dose-only effect, or another doubt; inactive = no such curve, though single readings can be large; an effect the other way counts as inactive or inconclusive. Unless noted, % is scaled to controls: 0 for no effect and ±100 for the full control effect.

SMILES	HT1080 IDH1KD tx	HT1080-NT tox	IL-1B inflam inh	TDP1 cell noCPT	DT40 TDP1 CPT
O=S1(=O)CC(N2CCC(Cc3ccccc3)CC2)CN1Cc1ccc(F)cc1 (configuration not stated)	?	-21%	-2	13µM*	26µM*
CC1(C(=O)OCC(=O)Nc2ccc3ccccc3c2)CC1(Cl)Cl (configuration not stated)	1%	-7%	-97*	?	?
CCOC(=O)N1CCC(NS(=O)(=O)c2ccc(C)c(Cl)c2)CC1	-26%	-26%	34	6.5µM*	?
CCc1ccc(CN(Cc2ccco2)C(=O)COc2ccccc2Cl)cc1	/	/	/	23µM*	?
COc1ccc(N(CC(=O)NCCc2ccccc2)C(=O)c2csnn2)cc1	1%	0%	6	5%	-9%
COc1ccc(NC(=O)C23CC4CC(CC(Cl)(C4)C2)C3)cc1S(=O)(=O)N1CCOCC1	2%	0%	3	?	-22%
Clc1ccc2c(c1)N=C(N1CCNCC1)c1ccccc1N2	/	/	/	9.2µM*	13µM*
COc1ccc(NC(=O)Cn2cnc3ccc(S(=O)(=O)N4CCC(C)CC4)cc3c2=O)c(OC)c1	/	/	/	-21%	?
NC(N)=NC(N)=Nc1cccc2ccccc12	9%	10%	-7	?	?
Cn1c(SCc2cc(=O)c3cc(Cl)ccc3[nH]2)nnc1-c1ccccc1	/	/	/	21µM*	13µM*
COc1ccc(C(=O)NC2CC(C)(C)NC(C)(C)C2)cc1S(=O)(=O)N1CCOCC1	0%	8%	5	-5%	1%
CCCCn1cnc2c(SCc3ccccn3)nc(N)nc21	2%	2%	-75*	-1%	9%
COc1ccc(-c2cnc3c(NC=O)cc(-c4ccc(C(=O)N5CCOCC5)cc4)cn23)cc1OC	21µM*	?	?	3.3µM*	4.1µM*
CN(C)CCCN(C(=O)c1ccco1)c1nc(-c2ccc(Cl)cc2)cs1	-6%	-21%	-54*	?	?
O=C(C1CC(=O)N(C2CCCC2)C1)N1CCN(c2ccccc2F)CC1 (configuration not stated)	-4%	8%	0	-12%	-14%
COC(c1ccccc1)c1nnc(CCC(=O)N(C)CCOc2ccccc2)o1 (configuration not stated)	-8%	-1%	-59*	?	15%
Cc1c(NC(=O)c2nn3c(C(F)(F)F)cc(-c4ccccc4)nc3c2Cl)c(=O)n(-c2ccccc2)n1C	0%	19%	-51*	?	-2%
COc1ccc(CCN2C(=O)N(c3ccccc3)C(=O)C2CC(=O)Nc2ccccc2)cc1 (configuration not stated)	/	/	/	26µM*	?
CCCCN(CCCC)CCNC(=O)CNC(=O)c1cccs1	-2%	9%	13	-1%	-26%
O=S(=O)(c1ccccc1)N1CCC2(CCCN(Cc3ccncc3)C2)CC1	/	/	/	-14%	-12%
CCOc1ccc2nc(N3CCCC(C(=O)NCCCOC)C3)sc2c1 (configuration not stated)	/	/	/	18µM*	16µM*
COc1ccc(Cl)cc1Cn1c(C)c(C(=O)NCc2ccc3c(c2)OCCO3)sc1=O	-4%	-5%	-9	18µM*	?
COc1ccc(Cl)cc1NC(=O)c1nn(-c2ccc(C)cc2)c(=O)n(C)c1=O	/	/	/	-18%	16µM*
N[C@H](Cc1ccccc1)C(=O)O	/	/	/	-13%	-25%
Cc1cccc(-n2nnc(-c3nc(-c4cccs4)no3)c2N)c1	/	/	/	-22%	-16%
SMILES	HT1080 IDH1KD tx	HT1080-NT tox	IL-1B inflam inh	TDP1 cell noCPT	DT40 TDP1 CPT
CCOc1ccc(CCNC(=O)c2nn(C)c3c2CS(=O)(=O)c2ccccc2-3)cc1	0%	-7%	-3	3.7µM*	?
Cc1ccc(-n2nc(C(=O)N3CCN(C)CC3)c3c4ccccc4n(C)c3c2=O)cc1	0%	10%	74	-29%	-20%
Cc1cccc(NC(=S)NC(C)C(c2ccccc2)N2CCN(C)CC2)c1C (configuration not stated)	-11%	-8%	-50*	26µM*	?
COc1ccccc1C(=O)Nc1ccc(S(=O)(=O)Nc2cnc3ccccc3n2)cc1	-3%	20%	32	-23%	-23%
CC1CCN(C(c2nnnn2CCc2ccccc2)C(C)C)CC1 (configuration not stated)	-4%	2%	-6	18µM*	?
CCCCS(=O)(=O)c1oc(-c2ccc(F)cc2)nc1S(=O)(=O)c1ccc(C)cc1	/	/	/	0.58µM*	1µM*
C=C1C(=O)OC2C[C@@]3(C)CCCC(C)C3=CC12 (some centres not stated)	/	/	/	10µM*	?
COc1ccc(C(=O)N2CCN(S(=O)(=O)N3CCOCC3)CC2)cc1OC	13%	13%	0	11%	-3%
Cc1cc(-c2ccc(S(=O)(=O)N3CCN(c4ccc(Cl)cc4)CC3)s2)on1	/	/	/	-9%	?
N#Cc1ccc(OCC(=O)n2cc(C(=O)c3cc(Cl)cc(Cl)c3O)cn2)cc1	0%	0%	28	?	?
COc1ccc(OC)c(S(=O)(=O)Nc2ccc(-c3ccc4nncn4n3)cc2)c1	16µM*	23µM*	-1	2.1µM*	2.1µM*
Cc1ccccc1NC(=O)COC(=O)Cc1ccsc1	8%	6%	-1	6%	-3%
COc1ccc(NS(=O)(=O)c2cccc(C(=O)OCC(=O)N3CCN(c4ccc(OC)cc4)CC3)c2)cc1	-20%	-4%	-11	13µM*	13µM*
COc1ccc(C2=CC(=O)C[C@H](c3ccc(F)cc3)C2)cc1F	-5%	-8%	0	?	21µM*
O=C(Cc1c(F)cccc1Cl)Nc1cc(S(=O)(=O)N2CCOCC2)ccc1N1CCOCC1	2%	6%	-28	?	?
Cc1csc2nc(-c3cccc(NC(=O)c4ccc(S(N)(=O)=O)cc4)c3)cn12	/	/	/	16µM*	?
Cc1onc(-c2ccccc2)c1C(=O)N(Cc1ccco1)Cc1cccs1	-20%	0%	?	?	?
CC(=O)Nc1ccc(NCC(=O)c2ccccc2)cc1	5%	3%	69	?	?
O=S(=O)(Nc1cccnc1)c1ccc(Cl)c(C(F)(F)F)c1	-7%	1%	5	-10%	4%

High-throughput results: PubChem BioAssay, National Center for Advancing Translational Sciences (NCATS)
